# Hits are enriched below; roughly 2.4% of the tested compounds scored in any of these assays.
# CHO-K1 Ca PAM: nonselective calcium activators in parental CHO-K1 cells, primary screen, counter-screen for M1 PAM project, cell-based, Fluo-8 calcium fluorescence, full deck, 1536-well; activation, % at 3 µM; ATP EC20; 0% at ATP EC20, 100% at ATP max; AID 602247, 2012; 360,000 compounds, 0.02% hits;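 active = activation above the run cutoff, the mean activation of all test compounds plus 3 SD, cut at about 40% in these data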;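 note: peak over basal fluorescence ratio in a 140 s read after ATP addition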
# CHO-K1 Ca antag: nonselective inhibitor or artifact in parental CHO-K1 cells; ATP-induced calcium, Fluo-8 fluorescence; inhibition, % at 3 µM; 360,000 compounds, 0.6% hits; AID 602250;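 active = inhibition above a per-plate cutoff, the plate's mean sample inhibition plus 3 SD, cut at about 24% in these data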;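 note: 0% = DMSO plus EC80 ATP and 100% = DMSO alone without ATP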
# CHRM1 PAM: human M1 muscarinic receptor positive allosteric modulators, primary screen, CHO-K1 cells, Fluo-8 calcium fluorescence, 1536-well; Muscarinic acetylcholine receptor M1 (Homo sapiens), P11229; CHO-K1 hM1, ACh EC20; 0% = ACh EC20, 100% = maximal ACh; activation, % at 3 µM; 360,000 compounds, 0.088% hits; AID 588819, 2011; in the data active = activation above about 19%, passing the limit was not always enough
# Target sequence (P11229 whole entry, looked up): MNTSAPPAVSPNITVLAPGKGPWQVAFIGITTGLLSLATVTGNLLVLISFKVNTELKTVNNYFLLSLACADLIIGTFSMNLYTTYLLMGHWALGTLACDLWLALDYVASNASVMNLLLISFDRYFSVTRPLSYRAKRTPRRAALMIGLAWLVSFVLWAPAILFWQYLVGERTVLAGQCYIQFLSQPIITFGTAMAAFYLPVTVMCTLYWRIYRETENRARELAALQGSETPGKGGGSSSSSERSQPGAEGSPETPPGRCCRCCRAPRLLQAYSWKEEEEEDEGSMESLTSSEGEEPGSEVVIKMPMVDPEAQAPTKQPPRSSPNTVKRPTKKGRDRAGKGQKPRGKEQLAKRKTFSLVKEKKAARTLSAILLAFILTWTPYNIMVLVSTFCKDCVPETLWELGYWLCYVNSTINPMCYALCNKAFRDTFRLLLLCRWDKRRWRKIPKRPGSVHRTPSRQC
# M1 antag: human M1 muscarinic receptor antagonists, primary screen, CHO-K1 cells, Fluo-8 calcium fluorescence, 1536-well | CHO-K1 hM1, ACh EC80 antagonist | inhibition, % at 3 µM | 360,000 compounds, 1.3% hits | AID 588852, 2011;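 active = percent inhibition above its own plate's cutoff, namely the mean of that plate's compound wells plus 3 SD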;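 note: peak over basal fluorescence ratio during 140 s after agonist addition; 0% = ACh EC80 plus DMSO and 100% = DMSO alone without agonist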
# CHRM1 agonist: human M1 muscarinic receptor agonists, primary screen, Fluo-8 calcium fluorescence, CHO-K1 cells, HTS; Muscarinic acetylcholine receptor M1 (Homo sapiens), P11229; CHO-K1 hM1, agonist mode; 0% DMSO, 100% acetylcholine EC100; activation, % at 3 µM; 360,000 compounds, 0.33% hits; AID 588814, 2011;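 active = activation above the run's mean compound activation plus 3 SD, cut at about 16% in these data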;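 note: peak over basal fluorescence ratio within a 140 s kinetic read after compound addition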
# M1 ag parental: counter-screen for M1 agonists: effect in parental CHO-K1 cells. Fluo-8 calcium fluorescence; scaled to maximal ATP response, vehicle zero. activation, % at 3 µM. 360,000 compounds, 0.48% hits; in the data active = activation above about 15%;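 note: untransfected CHO-K1 host cells lacking M1 receptor as counterscreen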
# Numbers without * were called inactive; nt = not tested or not shown.
SMILES,CHO-K1 Ca PAM,CHO-K1 Ca antag,CHRM1 PAM,M1 antag,CHRM1 agonist,M1 ag parental
CC(C)(C)OC(=O)CC[C@@H](C(=O)NCCCCCCCCCCC(=O)N1CCN(C(=O)OC(C)(C)C)CC1)n1cc(CCCCCNC(=O)OC(C)(C)C)nn1,-4.5,-0.8,19.5,-5.2,5.8,-0.2
O=C(NCc1ccc(Cl)cc1)C1CCN(S(=O)(=O)c2ccc(N3CCCC3=O)cc2)CC1,-26.0,1.2,-14.8,32.8*,1.0,9.0
O=Cc1cn(-c2ccccc2)nc1-c1ccccc1,16.3,-12.8,6.6,-10.7,-5.4,0.6
O=C(CSc1nnc(CNC(=O)c2cccs2)o1)NC1CCCCC1,-7.3,24.6*,-3.6,0.5,-1.9,0.0
CC(C)N1CCN(c2ccncc2S(=O)(=O)N2CCCCC2)CC1,12.7,1.6,-28.9,97.5*,-7.0,1.6
C=CCOc1ccccc1CN1CCC(Cc2ccccc2)CC1,21.0,-10.9,-14.9,19.4,-7.6,2.2
CCOC(=O)N1CCC(N2CCCC(C(=O)c3cc(C)c(OC)c(C)c3)C2)CC1 (stereo not drawn),5.7,-5.2,-27.2,78.3*,-10.7,0.4
CCN1CCN(c2cc3c(nn2)Oc2ccccc2N3C)CC1,5.5,-6.7,4.8,-13.4,-12.2,-0.5
COC(=O)c1ccc(CNC(=O)c2cc(S(=O)(=O)NCc3ccccc3)ccc2C)cc1,-10.7,24.5*,0.4,-0.3,1.3,2.8
CC[C@H](C)C(C(=O)N1CCN(C(=O)OC(C)(C)C)CC1)n1cc(C(CC(C)C)NC(=O)OC(C)(C)C)nn1 (stereo partly drawn),4.0,1.0,6.9,0.0,-2.1,0.7
CCN(C(=O)CSc1nc2cc(C(=O)OC)ccc2c(=O)n1Cc1ccco1)c1cccc(C)c1,-4.9,26.2*,10.8,1.2,-0.2,-0.6
CC(C)CC(=O)Nc1ccc(C(=O)COC(=O)Cc2n[nH]c(=O)c3ccccc23)cc1,1.9,6.7,7.6,-6.7,-2.7,0.9
O=C1CCCN2N=C(SCC(=O)Nc3ccc(Cl)cc3)SC2=N1,6.1,-3.6,0.2,-3.6,-1.1,12.9
Cc1ccc(C(=O)NCC(C)(C)O)cc1,-7.9,26.3*,-3.4,15.5,-2.2,0.0
N#Cc1ccc(-c2ccc(OCC(=O)Nc3cccnc3)cc2)cc1,-19.7,11.6,-11.8,18.4,3.1,17.7*
CC(=O)c1ccc(OCC(=O)Nc2cccc(S(=O)(=O)N3CCCC3)c2)cc1,-11.5,0.0,-11.5,30.6*,-0.6,14.5
Cc1c(N2C(=O)c3ccc(Br)cc3C2=O)c(=O)n(-c2ccccc2)n1C,14.0,-1.8,-18.5,73.8*,-2.9,0.1
CSc1nnnn1CCn1nnnc1SC,-9.5,35.9*,-2.7,-0.6,-3.0,-0.5
CCc1ccc(S(=O)(=O)NCc2ccc(C(=O)NCCN(Cc3ccccc3)C(C)C)cc2)cc1,3.1,9.2,-33.4,67.9*,-4.5,6.7
COc1ccc(C2=NS(=O)(=O)N(C)C(C(=O)NCc3ccccc3)=C2)cc1OC,23.2,-9.8,0.8,-12.3,3.1,4.0
COC(=O)c1sccc1NC(=S)N1CCCCC1,4.5,16.0,6.7,-10.5,-3.5,-0.3
COc1ccc(CNS(=O)(=O)c2ccc3c(c2)N(C(C)=O)CC(C)S3)cc1 (stereo not drawn),-14.9,8.2,1.1,-0.3,3.9,16.6*
CC1(C)C(=O)Nc2ccccc2N1C(=O)COC(=O)c1cc(S(C)(=O)=O)ccc1Cl,-10.0,-12.9,6.0,-5.1,-1.1,1.6
Cc1ccccc1C(=O)NNS(=O)(=O)c1ccc(F)cc1,-4.9,24.1*,13.6,-16.1,-0.5,0.0
COC(=O)c1ccccc1OCCN1CCCCCC1,-8.7,6.9,-4.9,-4.2,-9.5,-0.2
SMILES,CHO-K1 Ca PAM,CHO-K1 Ca antag,CHRM1 PAM,M1 antag,CHRM1 agonist,M1 ag parental
COC(=O)c1ccc(Cn2c(O)c(N=O)c3ccccc32)o1,19.6,-6.4,12.9,-13.9,10.6,0.9
Cc1noc(C)c1S(=O)(=O)Nc1ccc2c(c1)CC(=O)N([C@H](C)CO)C[C@H](C)[C@H](CN(C)S(=O)(=O)c1ccc(F)cc1)O2,11.8,-10.8,-12.8,14.3,-9.6,0.1
COc1ccc(C[C@@H]2CN3C(=NC[C@@H]3Cc3ccc(O)cc3)N2C[C@H](C)NC(=O)CCC2CCCCC2)cc1,8.1,-5.7,-37.2,48.3*,-14.3,-0.1
C[C@@H]1CN([C@@H](C)CO)C(=O)c2cc(C#CCN(C)C)cnc2O[C@H]1CN(C)Cc1ccc2c(c1)OCO2,1.5,-4.7,-30.4,61.8*,-11.0,-0.2
Cn1c(=O)oc2cc(S(=O)(=O)N3CCCC(C(=O)NCc4cccs4)C3)ccc21 (stereo not drawn),-10.4,26.6*,1.2,-7.3,-6.9,0.1
CCn1c(CNC(=O)c2ccccc2F)cc2cc(C)ccc21,-23.9,31.3*,-6.3,4.8,-1.1,-0.3
CC1=C(C(=O)c2ccccc2)C(c2cccc([N+](=O)[O-])c2)NC(=S)N1 (stereo not drawn),4.1,-10.6,-0.8,1.8,-6.0,1.1
COC(C[C@@H]1O[C@H]1C(=O)COCc1ccccc1)OC,7.8,-13.4,29.9*,-21.5,3.1,0.6
CCc1ccccc1NC(=S)NC1CC2CCC(C1)N2Cc1ccco1 (stereo not drawn),-7.4,0.8,6.4,-23.6,-7.5,-0.1
Cc1cc(Cl)ccc1OCC(O)CNCCc1ccc(S(N)(=O)=O)cc1 (stereo not drawn),-2.7,1.6,-15.6,43.1*,0.1,0.6
Cc1cc2ccccc2n1CCNC(=O)C(C)(C)C,-5.3,8.2,-13.5,33.4*,-3.8,0.9
CCN(CC)S(=O)(=O)c1ccc(C(=O)NCc2ccc3c(c2)cc(C)n3C)cc1,7.3,-4.6,-31.1,56.6*,-11.4,0.7
COc1cc(OC)cc(C(=O)Nc2ccccc2-c2nnn(CC(=O)Nc3cc(C)on3)n2)c1,16.0,-13.1,8.7,-6.2,-2.5,0.1
COC(=O)C1=C(C)N(CCCC(=O)O)C(=O)NC1c1ccccc1Cl (stereo not drawn),3.8,-3.6,-6.0,17.7,-5.2,0.1
Cc1cc2ccc3ccccc3c2cc1CN(C)C,-17.4,1.5,-0.5,8.1,-2.5,1.6
Cc1ccc(OCC(=O)Nc2ccc3c(c2)OC(F)(F)O3)c([N+](=O)[O-])n1,24.4,-8.6,-27.3,49.2*,-13.6,4.2
C=CCN1C(=O)/C(=C/C=C2/N(CC)c3ccc(S(=O)(=O)N(C)C)cc3N2CC)SC1=S,14.6,-10.6,-0.4,7.7,17.4*,8.2
CCOC(=O)CN1C(=N)N(c2nc(NC(C)C)nc(NC(C)C)n2)CC1=O,-14.9,31.4*,-3.1,2.1,-6.2,-0.8
Fc1ccc(C2N(c3ccccc3)C(=S)N3CCCN23)cc1 (stereo not drawn),-19.5,10.2,-19.9,24.9,-7.5,0.0
O=C(c1ccc(Br)c(S(=O)(=O)N2CCOCC2)c1)N1CCN(C/C=C/c2ccccc2)CC1,5.3,-11.2,-29.4,69.9*,-5.6,8.2
CCN(CC)C(=O)c1cccc(-c2csc(C(C)(O)c3ccc(OC)cc3)n2)c1 (stereo not drawn),-12.2,13.8,-28.0,46.4*,6.1,10.7
